The supplement of paper PMC10849652
The full data set covers some 7,900 targets. This sample favours those with a hit. About 0.6% of all pairs of compound and target were hits.

Key:
Test in all cases: log2 fold change, soluble protein after heating vs DMSO (PISA); higher = thermal stabilisation; K562 cells, 10 uM, 30 min; active = over 0.2 and 3.5 SD of the protein, either way, in both replicates (recomputed)
erlotinib = compound: C#Cc1cccc(Nc2ncnc3cc(OCCOC)c(OCCOC)cc23)c1 [erlotinib]
Summary of the method: (§1)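 K562 cells at 2×10^6 cells/mL were treated for 30 min with 10 μM compound, and aliquots were heated for 3 min over 48°C-58°C before pooling. Extraction used PBS with 0.5% NP-40 at 4°C, and soluble protein was the supernatant after 21,000xg for 90 min, measured by TMTpro 16plex LC-MS/MS with channel sums equalised. Thermal stability values, relative to control samples and from duplicates, are log2 fold changes.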

[1] = compound: C/C(=N\NC(=O)C1=CC(=CC=C1)S(=O)(=O)N2CCOCC2)/C3=C(C=CC(=C3)Cl)O
Summary of the method: as §1

[2] = compound: C1=CC(=C(C=C1Cl)C2=NC3=NC=CN=C3C(=N2)NC4=CC=NC=C4)F
Summary of the method: as §1

[3] = compound: C1=CC(=CC=C1C2=NC3=C(N2)C=C(C=C3)C(=O)N)OC4=CC=C(C=C4)Cl
Summary of the method: as §1

[4] = compound: C1=CC2=C(C=CC(=C2)/C=C\3/C(=O)NC(=NCC4=CC=CS4)S3)N=C1
Summary of the method: as §1

[5] = compound: C1=CC2=NC=CN=C2C=C1/C=C/3\C(=O)NC(=O)S3
Summary of the method: as §1

[6] = compound: C1=CC=C(C=C1)C2=NC(=C(N2)C3=CC=NC=C3)C4=CC(=C(C=C4)Cl)O
Summary of the method: as §1

[7] = compound: C1=CC=C2C(=C1)C3=NNC4=CC=CC(=C43)C2=O
Summary of the method: as §1

[8] = compound: C1CCN(C1)C(=O)NC2=CC=CC(=C2)NC3=NC=C(C(=N3)NCCC4=CN=CN4)Br
Summary of the method: as §1

[9] = compound: C1CN(CCC1(CC2=CC=C(C=C2)Cl)N)C3=NC=NC4=C3C=CN4
Summary of the method: as §1

Measured: log2 fold change

SAAL1 (UniProt Q96ER3)
inactive: erlotinib -0.044 | [1] 0.028 | [2] 0.046 | [3] 0.022 | [4] -0.033 | [5] 0.125 | [6] -0.041 | [7] -0.007 | [8] 0.042 | [9] -0.03

RNF187 (UniProt Q5TA31)
UniProt Q5TA31, sequence (Q5TA31 whole entry, looked up): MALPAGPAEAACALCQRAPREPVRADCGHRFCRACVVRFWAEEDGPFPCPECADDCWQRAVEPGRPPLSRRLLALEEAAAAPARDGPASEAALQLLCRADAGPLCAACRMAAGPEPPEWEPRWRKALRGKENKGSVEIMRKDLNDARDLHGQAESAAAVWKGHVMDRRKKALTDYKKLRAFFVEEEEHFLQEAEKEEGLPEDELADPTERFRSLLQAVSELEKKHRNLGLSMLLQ
inactive: erlotinib 0.095 | [1] -0.05 | [2] -0.061 | [3] -0.028 | [4] 0.101 | [5] -0.028 | [6] -0.067 | [7] 0.008 | [8] 0.017 | [9] -0.056

SIDT2 isoform 2 (UniProt Q8NBJ9)
inactive: erlotinib 0.007 | [1] 0.026 | [2] -0.027 | [3] 0.004 | [4] 0.042 | [5] 0.087 | [6] -0.053 | [7] 0.038 | [8] 0.002 | [9] 0.053

RAB5C isoform 2 (UniProt P51148)
inactive: erlotinib 0 | [1] 0.042 | [2] 0.066 | [3] 0.015 | [4] -0.083 | [5] 0.014 | [6] 0.012 | [7] 0.015 | [8] -0.003 | [9] 0.043

RPS6KA2 isoform 2 (UniProt Q15349)
UniProt Q15349, sequence (Q15349 whole entry, looked up): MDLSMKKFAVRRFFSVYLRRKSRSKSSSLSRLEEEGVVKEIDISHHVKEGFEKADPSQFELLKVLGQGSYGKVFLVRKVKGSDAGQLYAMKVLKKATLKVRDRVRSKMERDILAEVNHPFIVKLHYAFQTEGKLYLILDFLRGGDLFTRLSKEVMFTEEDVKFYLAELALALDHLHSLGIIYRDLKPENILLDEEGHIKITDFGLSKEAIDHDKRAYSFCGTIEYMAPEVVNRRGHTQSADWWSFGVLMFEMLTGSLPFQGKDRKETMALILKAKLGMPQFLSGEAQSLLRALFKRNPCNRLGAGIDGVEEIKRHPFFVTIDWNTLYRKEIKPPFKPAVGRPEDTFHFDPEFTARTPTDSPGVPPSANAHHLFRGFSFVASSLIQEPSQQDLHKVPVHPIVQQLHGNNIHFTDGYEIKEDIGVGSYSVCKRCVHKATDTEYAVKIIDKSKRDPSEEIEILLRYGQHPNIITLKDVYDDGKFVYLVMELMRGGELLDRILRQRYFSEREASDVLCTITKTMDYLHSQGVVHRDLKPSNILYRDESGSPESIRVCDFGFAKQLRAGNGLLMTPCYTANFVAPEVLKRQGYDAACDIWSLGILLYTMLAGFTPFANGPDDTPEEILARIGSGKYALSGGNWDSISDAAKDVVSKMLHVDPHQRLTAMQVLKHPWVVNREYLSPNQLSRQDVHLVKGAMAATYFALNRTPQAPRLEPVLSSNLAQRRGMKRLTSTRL
active: [7] -0.473
inactive: erlotinib 0.008 | [1] 0.092 | [2] -0.068 | [3] 0.075 | [4] 0.07 | [5] 0.06 | [6] -0.132 | [8] -0.058 | [9] -0.004

RPS16 (UniProt P62249)
inactive: erlotinib -0.166 | [1] -0.108 | [2] -0.258 | [3] 0.049 | [4] -0.075 | [5] -0.043 | [6] -0.049 | [7] 0.002 | [8] 0.025 | [9] -0.2

RMC1 (UniProt Q96DM3)
inactive: erlotinib 0.028 | [1] 0.124 | [2] 0.048 | [3] 0.04 | [4] 0.027 | [5] -0.038 | [6] 0.011 | [7] -0.055 | [8] 0.048 | [9] -0.038

RBM26 isoform 2 (UniProt Q5T8P6)
inactive: erlotinib 0.174 | [1] 0.216 | [2] 0.25 | [3] -0.004 | [4] -0.018 | [5] 0 | [6] 0.113 | [7] 0.002 | [8] -0.027 | [9] 0.012

RAC3 (UniProt P60763)
inactive: erlotinib 0.05 | [1] -0.016 | [2] 0.029 | [3] -0.042 | [4] 0.009 | [5] 0.02 | [6] -0.009 | [7] -0.09 | [8] -0.007 | [9] 0.005

RPS9 (UniProt P46781)
inactive: erlotinib -0.099 | [1] -0.05 | [2] -0.384 | [3] 0.024 | [4] -0.069 | [5] -0.011 | [6] 0.047 | [7] 0.002 | [8] 0.102 | [9] -0.172

RDH11 (UniProt Q8TC12)
UniProt Q8TC12, sequence (Q8TC12 whole entry, looked up): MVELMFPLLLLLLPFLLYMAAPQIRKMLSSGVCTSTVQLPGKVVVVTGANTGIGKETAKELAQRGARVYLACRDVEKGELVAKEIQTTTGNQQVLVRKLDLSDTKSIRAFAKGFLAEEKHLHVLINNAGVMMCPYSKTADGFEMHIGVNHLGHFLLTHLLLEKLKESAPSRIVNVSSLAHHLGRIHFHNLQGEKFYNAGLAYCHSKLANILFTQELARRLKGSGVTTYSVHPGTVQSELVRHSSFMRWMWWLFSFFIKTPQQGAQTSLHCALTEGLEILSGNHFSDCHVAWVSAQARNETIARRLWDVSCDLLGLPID
inactive: erlotinib -0.007 | [1] -0.03 | [2] 0.102 | [3] 0.068 | [4] 0.084 | [5] -0.1 | [6] 0.029 | [7] 0.04 | [8] -0.044 | [9] -0.043

RIPK1 (UniProt Q13546)
UniProt Q13546, sequence (Q13546 whole entry, looked up): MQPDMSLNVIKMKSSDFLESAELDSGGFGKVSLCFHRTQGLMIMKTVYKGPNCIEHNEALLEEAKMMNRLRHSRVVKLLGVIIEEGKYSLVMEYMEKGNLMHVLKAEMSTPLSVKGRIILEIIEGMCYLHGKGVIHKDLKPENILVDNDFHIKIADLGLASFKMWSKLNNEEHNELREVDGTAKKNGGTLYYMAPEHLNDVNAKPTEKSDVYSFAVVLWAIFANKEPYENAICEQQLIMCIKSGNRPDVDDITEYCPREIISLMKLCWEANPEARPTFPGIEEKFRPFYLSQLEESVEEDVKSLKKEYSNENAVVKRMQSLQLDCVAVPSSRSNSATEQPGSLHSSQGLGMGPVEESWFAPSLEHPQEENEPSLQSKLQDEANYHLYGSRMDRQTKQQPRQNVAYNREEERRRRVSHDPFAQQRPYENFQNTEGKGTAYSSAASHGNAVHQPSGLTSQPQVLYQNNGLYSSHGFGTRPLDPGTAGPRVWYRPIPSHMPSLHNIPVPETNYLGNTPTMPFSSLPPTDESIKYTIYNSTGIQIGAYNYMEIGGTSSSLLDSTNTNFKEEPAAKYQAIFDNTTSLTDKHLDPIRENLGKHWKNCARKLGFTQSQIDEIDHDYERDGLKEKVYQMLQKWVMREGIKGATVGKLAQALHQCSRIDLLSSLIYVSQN
inactive: erlotinib 0.013 | [1] -0.008 | [2] -0.028 | [3] 0 | [4] 0.068 | [5] -0.016 | [6] 0.004 | [7] 0.219 | [8] 0.002 | [9] -0.015

RNF220 (UniProt Q5VTB9)
UniProt Q5VTB9, sequence (Q5VTB9 whole entry, looked up): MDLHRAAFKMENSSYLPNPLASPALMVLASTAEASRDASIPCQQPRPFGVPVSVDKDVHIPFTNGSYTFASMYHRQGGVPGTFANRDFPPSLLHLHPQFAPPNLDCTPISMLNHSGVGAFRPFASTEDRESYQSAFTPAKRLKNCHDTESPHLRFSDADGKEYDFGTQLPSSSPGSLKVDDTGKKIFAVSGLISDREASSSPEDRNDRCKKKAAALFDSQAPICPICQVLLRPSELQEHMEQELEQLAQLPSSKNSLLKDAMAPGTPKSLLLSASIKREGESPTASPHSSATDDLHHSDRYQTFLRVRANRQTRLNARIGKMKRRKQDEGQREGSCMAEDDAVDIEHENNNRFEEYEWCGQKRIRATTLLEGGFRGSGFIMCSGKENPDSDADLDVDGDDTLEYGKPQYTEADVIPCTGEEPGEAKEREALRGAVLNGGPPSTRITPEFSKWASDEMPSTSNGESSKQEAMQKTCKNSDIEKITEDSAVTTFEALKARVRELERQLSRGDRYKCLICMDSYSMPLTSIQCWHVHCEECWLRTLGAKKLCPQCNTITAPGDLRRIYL
inactive: erlotinib 0.017 | [1] 0.034 | [2] 0.017 | [3] 0.011 | [4] 0.034 | [5] 0.03 | [6] 0.026 | [7] 0.011 | [8] -0.008 | [9] -0.022

RABGGTA (UniProt Q92696)
UniProt Q92696, sequence (Q92696 whole entry, looked up): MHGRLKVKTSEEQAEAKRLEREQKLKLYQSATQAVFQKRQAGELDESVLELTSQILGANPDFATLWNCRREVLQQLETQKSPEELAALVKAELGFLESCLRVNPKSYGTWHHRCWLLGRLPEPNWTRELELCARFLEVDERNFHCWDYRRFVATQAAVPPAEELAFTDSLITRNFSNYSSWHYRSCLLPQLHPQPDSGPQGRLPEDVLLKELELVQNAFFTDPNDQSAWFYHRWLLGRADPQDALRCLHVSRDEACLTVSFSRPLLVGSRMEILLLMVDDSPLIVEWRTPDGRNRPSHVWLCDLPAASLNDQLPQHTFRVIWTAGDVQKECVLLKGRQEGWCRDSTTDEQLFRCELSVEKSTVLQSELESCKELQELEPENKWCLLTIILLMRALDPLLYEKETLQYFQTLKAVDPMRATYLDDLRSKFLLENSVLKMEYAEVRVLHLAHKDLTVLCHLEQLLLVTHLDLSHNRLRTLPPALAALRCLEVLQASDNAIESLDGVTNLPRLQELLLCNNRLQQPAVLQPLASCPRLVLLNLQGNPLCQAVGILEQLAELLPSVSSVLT
inactive: erlotinib 0.068 | [1] 0.018 | [2] 0.065 | [3] 0.001 | [4] 0.063 | [5] 0.025 | [6] 0.036 | [7] 0.043 | [8] 0.005 | [9] 0.122

RIC8A isoform 3 (UniProt Q9NPQ8)
UniProt Q9NPQ8, sequence (Q9NPQ8 whole entry, looked up): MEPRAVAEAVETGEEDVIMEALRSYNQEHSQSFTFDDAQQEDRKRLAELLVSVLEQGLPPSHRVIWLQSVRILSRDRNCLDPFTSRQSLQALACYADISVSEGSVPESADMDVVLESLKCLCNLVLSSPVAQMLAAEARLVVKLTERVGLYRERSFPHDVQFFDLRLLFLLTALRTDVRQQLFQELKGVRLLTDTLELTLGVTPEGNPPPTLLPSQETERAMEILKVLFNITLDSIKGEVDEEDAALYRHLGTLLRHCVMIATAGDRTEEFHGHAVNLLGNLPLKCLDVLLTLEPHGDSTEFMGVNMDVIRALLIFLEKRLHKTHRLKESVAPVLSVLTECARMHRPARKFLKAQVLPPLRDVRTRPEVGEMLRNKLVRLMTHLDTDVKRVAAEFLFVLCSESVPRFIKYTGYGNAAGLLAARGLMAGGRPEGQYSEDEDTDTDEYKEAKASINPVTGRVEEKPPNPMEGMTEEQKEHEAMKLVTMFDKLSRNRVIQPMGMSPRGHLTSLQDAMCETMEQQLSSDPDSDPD
inactive: erlotinib 0.063 | [1] 0.114 | [2] 0 | [3] -0.031 | [4] 0.114 | [5] -0.052 | [6] 0.005 | [7] -0.021 | [8] -0.071 | [9] -0.057

RSL1D1 (UniProt O76021)
inactive: erlotinib -0.115 | [1] -0.156 | [2] -0.504 | [3] 0.073 | [4] -0.054 | [5] 0.057 | [6] -0.141 | [7] -0.086 | [8] 0.016 | [9] -0.193

SDHC (UniProt Q99643)
inactive: erlotinib -0.017 | [1] 0.033 | [2] -0.015 | [3] 0.033 | [4] -0.013 | [5] 0.17 | [6] 0.104 | [7] 0.102 | [8] 0.008 | [9] 0.02

RB1CC1 (UniProt Q8TDY2)
inactive: erlotinib 0.119 | [1] -0.066 | [2] 0.102 | [3] 0.046 | [4] 0.211 | [5] -0.07 | [6] 0.015 | [7] 0.03 | [8] -0.024 | [9] 0.022

RPS3 (UniProt P23396)
inactive: erlotinib -0.136 | [1] -0.072 | [2] -0.224 | [3] 0.061 | [4] -0.026 | [5] -0.027 | [6] -0.073 | [7] -0.03 | [8] 0.093 | [9] -0.156

SAFB2 (UniProt Q14151)
UniProt Q14151, sequence (Q14151 whole entry, looked up): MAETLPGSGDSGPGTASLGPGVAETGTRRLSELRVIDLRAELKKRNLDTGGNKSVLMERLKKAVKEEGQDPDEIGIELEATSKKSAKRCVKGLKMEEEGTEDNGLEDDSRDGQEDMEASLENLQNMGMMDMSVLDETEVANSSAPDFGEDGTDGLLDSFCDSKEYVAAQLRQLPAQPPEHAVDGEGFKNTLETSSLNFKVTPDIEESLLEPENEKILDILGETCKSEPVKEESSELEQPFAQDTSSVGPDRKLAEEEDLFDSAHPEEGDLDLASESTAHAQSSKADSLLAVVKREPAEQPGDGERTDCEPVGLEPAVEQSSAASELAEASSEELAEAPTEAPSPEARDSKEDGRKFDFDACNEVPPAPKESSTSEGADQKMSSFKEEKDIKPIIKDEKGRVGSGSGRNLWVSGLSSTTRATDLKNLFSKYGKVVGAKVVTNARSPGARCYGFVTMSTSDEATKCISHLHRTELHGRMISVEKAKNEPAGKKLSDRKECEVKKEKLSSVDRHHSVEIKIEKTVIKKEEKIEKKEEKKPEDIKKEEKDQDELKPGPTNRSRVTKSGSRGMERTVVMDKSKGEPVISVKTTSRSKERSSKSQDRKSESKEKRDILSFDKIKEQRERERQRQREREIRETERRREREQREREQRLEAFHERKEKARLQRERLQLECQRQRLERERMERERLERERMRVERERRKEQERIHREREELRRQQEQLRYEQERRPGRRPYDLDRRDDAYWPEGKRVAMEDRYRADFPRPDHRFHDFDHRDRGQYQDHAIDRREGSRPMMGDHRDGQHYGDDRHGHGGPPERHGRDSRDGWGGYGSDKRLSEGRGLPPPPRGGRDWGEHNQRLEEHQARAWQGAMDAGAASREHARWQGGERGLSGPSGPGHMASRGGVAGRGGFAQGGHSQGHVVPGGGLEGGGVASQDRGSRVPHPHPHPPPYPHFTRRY
inactive: erlotinib 0.015 | [1] -0.135 | [2] -0.294 | [3] 0.071 | [4] -0.148 | [5] 0.049 | [6] 0.014 | [7] -0.015 | [8] -0.037 | [9] -0.041

RHOXF2 (UniProt Q9BQY4)
UniProt Q9BQY4, sequence (Q9BQY4 whole entry, looked up): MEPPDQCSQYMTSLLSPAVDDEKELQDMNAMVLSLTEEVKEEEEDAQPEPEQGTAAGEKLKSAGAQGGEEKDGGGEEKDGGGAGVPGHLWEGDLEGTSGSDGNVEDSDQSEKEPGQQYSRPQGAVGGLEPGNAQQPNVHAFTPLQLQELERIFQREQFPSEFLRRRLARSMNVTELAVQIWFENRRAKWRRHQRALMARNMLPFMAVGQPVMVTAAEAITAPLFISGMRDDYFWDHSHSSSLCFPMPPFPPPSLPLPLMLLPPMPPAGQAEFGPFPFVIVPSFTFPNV
inactive: erlotinib -0.067 | [1] -0.137 | [2] -0.002 | [3] 0.003 | [4] -0.06 | [5] 0.054 | [6] 0.06 | [7] -0.026 | [8] 0.036 | [9] 0.011

SLC18B1 (UniProt Q6NT16)
inactive: erlotinib -0.011 | [1] -0.09 | [2] 0.067 | [3] 0.06 | [4] 0.108 | [5] 0 | [6] 0.12 | [7] 0.002 | [8] -0.037 | [9] 0.081

RBM4 (UniProt Q9BWF3)
inactive: erlotinib 0.02 | [1] 0 | [2] -0.102 | [3] 0.011 | [4] -0.012 | [5] 0.054 | [6] -0.041 | [7] -0.035 | [8] 0.012 | [9] -0.009

RPS3A (UniProt P61247)
inactive: erlotinib -0.178 | [1] -0.041 | [2] -0.232 | [3] 0.062 | [4] -0.039 | [5] -0.035 | [6] -0.028 | [7] 0 | [8] 0.088 | [9] -0.162

RPA1 (UniProt P27694)
inactive: erlotinib 0.003 | [1] 0.07 | [2] 0.147 | [3] 0.008 | [4] -0.005 | [5] 0.003 | [6] 0.027 | [7] 0.075 | [8] -0.013 | [9] -0.021

SART3, A0A499FI31
inactive: erlotinib -0.034 | [1] 0.058 | [2] 0.102 | [3] 0.032 | [4] 0.032 | [5] 0.084 | [6] -0.004 | [7] -0.045 | [8] -0.078 | [9] -0.014

RBM8A (UniProt Q9Y5S9)
inactive: erlotinib -0.021 | [1] -0.014 | [2] 0.012 | [3] -0.008 | [4] -0.076 | [5] 0.024 | [6] -0.069 | [7] -0.035 | [8] 0.025 | [9] 0.003

RPS18 (UniProt P62269)
inactive: erlotinib -0.126 | [1] -0.088 | [2] -0.211 | [3] 0.039 | [4] -0.037 | [5] -0.089 | [6] -0.024 | [7] 0 | [8] 0.097 | [9] -0.144

RPS27A (UniProt P62979)
inactive: erlotinib -0.246 | [1] -0.143 | [2] -0.207 | [3] 0.016 | [4] -0.136 | [5] -0.033 | [6] 0.004 | [7] -0.062 | [8] 0.111 | [9] -0.098

RNASET2 (UniProt O00584)
inactive: erlotinib 0.027 | [1] -0.007 | [2] -0.006 | [3] 0.002 | [4] 0.012 | [5] -0.014 | [6] -0.001 | [7] -0.027 | [8] 0.034 | [9] 0.052
